{"source": "paper PMC8384837", "about": "“Expanding the binding specificity for RNA recognition by a PUF domain”"}
{"target": "PUM1 PUF domain R4-CNG (Homo sapiens, UniProt Q14671 828-1176, N971C;H972N;Q975G)", "test": "yeast three-hybrid, YBZ-1, SC-Leu-His + 0.5 mM 3-AT, 4 days", "settings": "tags: N-Gal4 AD-HA kept; label: inside an RPR1-promoter hybrid RNA with tandem MS2 sites; ssRNA", "method_in_brief": "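Repeat regions from input (SC-Leu) and selection (SC-Leu-His + 0.5 mM 3-AT) plates were PCR-amplified and Illumina-sequenced after four days of growth. The cells were strain YBZ-1 with a LexA–MS2 coat fusion and a HIS3 reporter, co-expressing Pumilio-1 PUF domain libraries and matching RNA elements from a centromeric plasmid. The interaction score is the log change in variant frequency from input to selection, taken in log2 with a pseudocount of 1 for absent variants.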"}
{"sequence": "GGCUAGAACUAGUGGAUCCCCCGGCGCCCGGCGGCUCGAGCCCGGGUAAGUGUAUAUAGUCUGCAUGCCGCCGGGCGCCAUGCCUGCAGGUCGACUCUAGAAAACAUG", "binding signal": "4.94 log2 enrichment (interaction score)"}
{"sequence": "GGCUAGAACUAGUGGAUCCCCCGGCGCCCGGCGGCUCGAGCCCGGGUAAGUGUACAUAGUCUGCAUGCCGCCGGGCGCCAUGCCUGCAGGUCGACUCUAGAAAACAUG", "binding signal": "2.39 log2 enrichment (interaction score)"}
{"sequence": "GGCUAGAACUAGUGGAUCCCCCGGCGCCCGGCGGCUCGAGCCCGGGUAAGUGUAAAUAGUCUGCAUGCCGCCGGGCGCCAUGCCUGCAGGUCGACUCUAGAAAACAUG", "binding signal": "2.92 log2 enrichment (interaction score)"}
